{"source": "the OligoGym collection"}
{"biological_target": "ALOX12B", "assay": "pooled miR-30 sensor sort-seq; sequence = guide strand", "details": "shRNA"}
{"sequence": "AATGCTGTTGATCTGGACGGTG", "sensor-assay potency score (higher = more potent)": -0.387}
{"sequence": "TCATTGAGGAGAACGGCCCGGC", "sensor-assay potency score (higher = more potent)": 0.146}
{"sequence": "TCTGATCTCCTCTTTTCTGTGC", "sensor-assay potency score (higher = more potent)": 0.286}
{"sequence": "AACTTGTCTGGGATCCGCGTGC", "sensor-assay potency score (higher = more potent)": 0.172}
{"sequence": "TGTAGAACTCCGCATAGCGTAC", "sensor-assay potency score (higher = more potent)": -1.11}
{"sequence": "TGATCTGGACGGTGTATCGGGT", "sensor-assay potency score (higher = more potent)": -0.615}
{"sequence": "TCTGCTGTTGTCTTTCCTGTGG", "sensor-assay potency score (higher = more potent)": -0.381}
{"sequence": "TAGAAGTCCTGCTTGGCTCTGA", "sensor-assay potency score (higher = more potent)": 0.53}
{"sequence": "TCATCTGCTGTTGTCTTTCCTG", "sensor-assay potency score (higher = more potent)": -0.399}
{"sequence": "ATAATAGGTGATGATCTCCGTC", "sensor-assay potency score (higher = more potent)": -0.228}
{"sequence": "TTTGCAGTCCAACAGGCCGCGG", "sensor-assay potency score (higher = more potent)": -1.33}
{"sequence": "TTGCCAGGGAAAATTTTCCTAA", "sensor-assay potency score (higher = more potent)": -0.741}
{"sequence": "TTGGCTAGCAGCCAGTCCCACT", "sensor-assay potency score (higher = more potent)": -1.48}
{"sequence": "TTGCAGTCCAACAGGCCGCGGA", "sensor-assay potency score (higher = more potent)": -0.697}
{"sequence": "TTGATCTGGACGGTGTATCGGG", "sensor-assay potency score (higher = more potent)": -0.0019}
{"sequence": "TGCACATAGTTGCAGTACCAAG", "sensor-assay potency score (higher = more potent)": -2.04}
